Several values for one entry are separate records, joined by “and”; a condition that tells them apart may be missing. Equal entries are not always repeated. Activity calls are given as the source filed them.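 How the source made its calls: active means compounds whose dose series gives a full or clear partial fitted curve of increased nuclear translocation; inconclusive means weak partial curve or effect only at the top dose; inactive means no dose-dependent translocation response.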
Each compound was assayed against Glucocorticoid receptor (Homo sapiens) (UniProt P04150) (assay: GR-GFP Redistribution (AID 450)). Settings: U2OS GR-GFP nuclear translocation, laser cytometry, 2 h.
Chain of Glucocorticoid receptor (Homo sapiens) (P04150 whole entry, looked up): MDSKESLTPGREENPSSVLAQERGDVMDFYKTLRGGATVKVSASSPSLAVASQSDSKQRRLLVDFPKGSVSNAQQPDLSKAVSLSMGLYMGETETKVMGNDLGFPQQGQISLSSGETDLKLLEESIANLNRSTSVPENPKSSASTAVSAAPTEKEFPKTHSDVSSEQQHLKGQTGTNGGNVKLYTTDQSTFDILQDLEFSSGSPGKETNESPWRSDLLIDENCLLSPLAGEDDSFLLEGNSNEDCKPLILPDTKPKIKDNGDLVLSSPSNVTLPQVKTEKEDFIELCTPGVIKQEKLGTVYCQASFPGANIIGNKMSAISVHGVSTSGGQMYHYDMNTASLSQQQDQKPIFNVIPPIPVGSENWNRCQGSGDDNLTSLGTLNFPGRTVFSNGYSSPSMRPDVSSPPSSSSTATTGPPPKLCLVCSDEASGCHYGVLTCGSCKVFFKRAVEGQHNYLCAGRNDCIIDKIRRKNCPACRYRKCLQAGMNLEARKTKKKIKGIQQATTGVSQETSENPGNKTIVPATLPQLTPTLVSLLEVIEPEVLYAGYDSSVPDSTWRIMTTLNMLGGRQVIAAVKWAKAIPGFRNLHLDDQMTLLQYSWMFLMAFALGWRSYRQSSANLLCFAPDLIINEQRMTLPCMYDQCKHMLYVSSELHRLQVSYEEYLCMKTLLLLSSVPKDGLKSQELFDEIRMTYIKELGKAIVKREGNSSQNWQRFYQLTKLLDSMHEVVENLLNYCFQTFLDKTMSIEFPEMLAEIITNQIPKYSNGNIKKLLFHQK
Source text: NIH Molecular Libraries Screening Centers Network [MLSCN]
NIH Chemical Genomics Center [NCGC]
The glucocorticoid receptor (GR) Redistribution assay (BioImage) enables the visualization of GR cytoplasmic to nuclear translocation by the use of a GR-GFP fusion. GR is normally cytosolic, however ligands such as dexamethasone, cause nuclear translocation where the protein binds to response elements and interacts with various co-factors to modulate transcription. Because both functional agonists and antagonists can induce nuclear translocation, this assay can detect ligands regardless of their effects on gene expression. GR-GFP expressing U20S cells were used here. Dexamethasone was the positive control for translocation and data normalization. Detection of nuclear translocation was performed in 1536-well plates using the Acumen laser scanning plate cytometer (TTP LabTech). Validation of this assay and a detailed protocol have been described.
NCGC Assay Protocol Summary:
GR-GFP U2OS cells were maintained in DMEM with Glutamax and high glucose, 1% v/v penicillin-streptomycin, and 0.5 mg/mL Geneticin. For cell culture, 10% […] fetal bovine serum (FBS) was used (Invitrogen #26140-079). For cell plating 10% dextran, charcoal-stripped FBS (Hyclone SH30068.03) was used. U2OS cells were trypsin treated, suspended in medium, and passed through a 40 um basket filter. The cells were seeded at 600 cells/5 uL/well into clear-bottom black sided 1536-well plates and incubated for approximately 20 hrs, 37degC, 5%, CO2 in a tissue culture incubator. Twenty-three nL of compound was delivered by pin tool and the plates were incubated as above for 2 hrs. The compounds were tested as a 7-point titration ranging from 46 uM to 0.6 nM. The cells were fixed using the Kalypsys Washer/Dispenser station. The fixing protocol involved aspiration of the cell media, addition of 6 uL/well of PBS, aspiration of PBS, addition of 5uL/well of 100% methanol, aspiration of methanol, and addition of 3 uL/well PBS with 1.5 uM propidium iodide (PI). The plates were read by the Acumen Explorer using a 1 x 8 um scan of the whole well area. PI fluorescence triggered the collection of PI and GFP signals. A nuclei population was defined by a 10 to 100 um width and depth filter that eliminated small and large fluorescent particles. Two subpopulations of nuclei were then defined by peak intensity of GFP fluorescence to obtain translocated and untranslocated objects. The number of translocated objects was used for data normalization.
Keywords: NIH Roadmap, MLSCN, MLI, MLSMR, sOGT, qHTS, NCGC
For `COc1ccc(Cl)cc1N=Nc1ncc[nH]1`, the Potency was > 46 µM (inactive). In the case of `C[C@H](O)CO[C@H]1[C@H]2O[C@H]3[C@H](O)[C@@H](O)[C@@H](O[C@H]4[C@H](O)[C@@H](O)[C@@H](O[C@H]5[C@H](O)[C@@H](O)[C@@H](O[C@H]6[C@H](O)[C@@H](OC[C@H](C)O)[C@@H](O[C@H]7[C@H](O)[C@@H](OC[C@H](C)O)[C@@H](O[C@H]8[C@H](O)[C@@H](O)[C@@H](O[C@@H]([C@@H]1O)[C@@H](CO)O2)O[C@@H]8CO)O[C@@H]7CO)O[C@@H]6CO)O[C@@H]5CO)O[C@@H]4CO)O[C@@H]3CO`, the Potency is reported as > 46 µM (inactive). `OCc1cc([C@@H](O)CNCCCCCCOCCCCc2ccccc2)ccc1O` was tested, and the Potency was > 46 µM (inactive). In the case of `CC(C)C[C@@H](NC(=O)OCC1c2ccccc2-c2ccccc21)C(=O)O`, the Potency is reported as > 46 µM (inactive). In the case of `COc1[nH]c2ccc(F)cc2c1C(=O)OCC1CCN(CCNS(C)(=O)=O)CC1`, the Potency is reported as > 46 µM (inactive). `C[C@@H](/C=C\c1cccc(Oc2ccc(F)cc2)c1)N(O)C(N)=O` was tested, and the Potency was > 46 µM (inactive). In the case of `C[C@@H]1CNCCN1S(=O)(=O)c1cccc2cnccc12`, the Potency is reported as > 46 µM (inactive). With `CC(C)NC[C@@H](O)COc1cccc2[nH]ccc12` the Potency was > 46 µM (inactive) and > 20.6 µM (inactive). In the case of `COc1cc2nc(N3CCN(C(=O)[C@H]4CCCO4)CC3)nc(N)c2cc1OC`, the Potency is reported as > 46 µM (inactive). With `CCCCCCCCCCCC(=O)O[C@H](CC(=O)O)C[N+](C)(C)C` the Potency was > 46 µM (inactive). For `NCCCCCCCCCCNS(=O)(=O)c1cccc2c(Cl)cccc12`, the Potency was > 46 µM (inactive). In the case of `CC(=O)O[C@H](CC(=O)O)C[N+](C)(C)C`, the Potency is reported as > 46 µM (inactive). For `OC[C@@H]1O[C@@H](n2cnc3c(N[C@H]4CCC[C@@H]4O)ncnc32)[C@H](O)[C@H]1O`, the Potency was > 46 µM (inactive). For `Cc1c(-c2ccc(Cl)cc2)noc1C1CCN(CCc2ccccc2)CC1`, the Potency was > 46 µM (inactive). `C[N+](C)(CCCCCC[N+](C)(C)CCCN1C(=O)c2ccccc2C1=O)CCCN1C(=O)c2ccccc2C1=O` was tested, and the Potency was > 46 µM (inactive). In the case of `COc1cccc(NC(=O)/C=C\c2ccc(Cl)cc2)c1`, the Potency is reported as > 46 µM (inactive). For `O=Nc1c(-c2c(O)[nH]c3ccccc23)[nH]c2ccccc12`, the Potency was > 46 µM (inactive). With `N[C@@H](C(=O)O)c1ccc(C(=O)O)c(O)c1` the Potency was > 46 µM (inactive). In the case of `O=C(OCCN1CCCCC1)c1c[nH]c2ccccc12`, the Potency is reported as > 46 µM (inactive). `CCCN(C/C=C\I)[C@@H]1CCc2cccc(O)c2C1` was tested, and the Potency was > 46 µM (inactive). `C=C[C@@]1(C)CC(=O)[C@@]2(O)[C@@]3(C)[C@@H](O)CCC(C)(C)[C@@H]3[C@H](O)[C@H](OC(C)=O)[C@@]2(C)O1` was tested, and the Potency was > 46 µM (inactive). For `CCCCCCCCC(=O)NCc1cc(OC)c(O)cc1I`, the Potency was > 46 µM (inactive). For `CCOC(=O)C1=C(N)Oc2ccc(Br)cc2[C@@H]1[C@@H](C#N)C(=O)OCC`, the Potency was > 46 µM (inactive). `CCCn1c(=O)c2[nH]c(-c3ccc(OCC(=O)Nc4ccc(C#N)cc4)cc3)nc2n(CCC)c1=O` was tested, and the Potency was > 46 µM (inactive). With `CC[C@@H]1O[C@]2(C=C[C@@H]1C)C[C@H]1C[C@H](CC=C(C)[C@@H](O[C@@H]3C[C@H](OC)[C@H](O[C@@H]4C[C@H](OC)[C@H](O)[C@H](C)O4)[C@H](C)O3)[C@@H](C)C=CC=C3CO[C@@H]4[C@@H](O)C(C)=C[C@@H](C(=O)O1)[C@]34O)O2` the Potency was > 20.6 µM (inactive). For `C[C@@H](CCc1ccc(O)cc1)NCCc1ccc(O)c(O)c1`, the Potency was > 46 µM (inactive) and > 20.6 µM (inactive). `Cc1noc(NS(=O)(=O)c2cccc3c(N(C)C)cccc23)c1C` was tested, and the Potency was > 46 µM (inactive). In the case of `N#Cc1ccccc1OC[C@H](O)CNCCNC(=O)Nc1ccccc1`, the Potency is reported as > 46 µM (inactive). `C[C@@H]([C@H](O)c1ccc(O)cc1)N1CCC(Cc2ccccc2)CC1` was tested, and the Potency was > 46 µM (inactive) and > 20.6 µM (inactive). For `CCCCCCCCCC(=O)O[C@H](CC(=O)O)C[N+](C)(C)C`, the Potency was > 46 µM (inactive). In the case of `O=C(O)c1cc(=O)c2ccc(Cl)cc2[nH]1`, the Potency is reported as > 46 µM (inactive). With `Nc1nc(NCCc2ccc(O)cc2)nc2nc(-c3ccco3)nn12` the Potency was > 46 µM (inactive). For `O=C(NCCN1CCCCC1)c1ccc(I)cc1`, the Potency was > 46 µM (inactive). `Nc1nc2c(nc(Br)n2[C@@H]2O[C@H]3COP(=O)(O)O[C@H]3[C@@H]2O)c(=O)[nH]1` was tested, and the Potency was > 46 µM (inactive). In the case of `Fc1ccc(C(c2ccc(F)cc2)N2CCN(C/C=C\c3ccccc3)CC2)cc1`, the Potency is reported as > 46 µM (inactive) and > 20.6 µM (inactive). `COC(=O)c1ccccc1NC(=O)c1ccc(F)cc1` was tested, and the Potency was > 46 µM (inactive). `CCCCC[C@H](O)/C=C/[C@@H]1[C@@H](CCCCCCC(=O)O)[C@@H](O)C[C@H]1O` was tested, and the Potency was > 20.6 µM (inactive). With `COc1cccc(CNc2ccc3nc(-c4ccc(N)cc4)c(OC)n3n2)c1` the Potency was > 46 µM (inactive). In the case of `O=S(=O)(NCCCCCCc1ccccc1)c1cccc2c(Cl)cccc12`, the Potency is reported as > 46 µM (inactive). In the case of `O=C(NCCNC[C@@H](O)COc1ccc(O)cc1)N1CCOCC1`, the Potency is reported as > 46 µM (inactive) and > 20.6 µM (inactive).

— PubChem BioAssay (NCATS)
Potency means the concentration at half of the fitted maximal effect.
